Source: PubChem BioAssay (National Center for Advancing Translational Sciences (NCATS))
VP16 counter: Gal4-VP16 reporter inhibition counter-screen. Drosophila S2 Gal4-VP16 UAS-luciferase, luminescence, 20 h. Potency, µM (titrated, usually from 53.6 µM), actives largely listed as inhibitors. hit rate 3.5% among 310,000. AID 2546;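 note: Gal4-VP16 expression switched on by copper sulfate through the metallothionein promoter; nearly all actives have a fitted effect of over 50% in size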
RORg inh: inhibitors of mouse ROR gamma transcriptional activity. P51450. Potency, µM (titrated, usually from 53.6 µM), most hits filed as inhibitors. Drosophila S2 Gal4-RORgamma UAS-luciferase reporter, 20 h. hit rate 5.4% among 310,000; note: nearly all actives have a fitted effect of over 60% in size
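Stable Schneider cell line, Gal4 DNA-binding domain fused to ROR gamma, UAS-luciferase. Cmpd 1 hr RT → CuSO4 700 uM final → 20 hr RT → luciferase reagent 10 min → luminescence.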
Sfp PPTase inh: blocks B. subtilis Sfp PPTase activity; Biochemical Sfp PPTase activity, qHTS; hit rate 3.5% among 310,000; Q9F4F7; AID 1490; Potency, µM, most hits filed as inhibitors;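 note: the enzyme is Sfp with the accession as filed and its product quenches rhodamine fluorescence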
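Buffer: 50 mM Hepes-Na pH 7.6, 10 mM MgCl2, 0.01% Nonidet P-40, 0.01% BSA. Enzyme 15 nM, pre-exposed to compound 15 min; substrates then added and fluorescence change tracked over 30 min.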
ALDH1A1 block: blocks purified human ALDH1A1 activity. Purified ALDH1A1, NADH fluorescence, propionaldehyde substrate. Potency, µM (highest dose often 75.3 µM), usual class: inhibitors. hit rate 7.3% among 220,000; active = well fitted inhibition curve with a large enough effect, not every such curve was filed as active; inconclusive = small, poorly fitted or top-dose-only effect, or another doubt; inactive = no such curve, though single readings can be large or run the other way
Target sequence (P00352 whole entry, looked up): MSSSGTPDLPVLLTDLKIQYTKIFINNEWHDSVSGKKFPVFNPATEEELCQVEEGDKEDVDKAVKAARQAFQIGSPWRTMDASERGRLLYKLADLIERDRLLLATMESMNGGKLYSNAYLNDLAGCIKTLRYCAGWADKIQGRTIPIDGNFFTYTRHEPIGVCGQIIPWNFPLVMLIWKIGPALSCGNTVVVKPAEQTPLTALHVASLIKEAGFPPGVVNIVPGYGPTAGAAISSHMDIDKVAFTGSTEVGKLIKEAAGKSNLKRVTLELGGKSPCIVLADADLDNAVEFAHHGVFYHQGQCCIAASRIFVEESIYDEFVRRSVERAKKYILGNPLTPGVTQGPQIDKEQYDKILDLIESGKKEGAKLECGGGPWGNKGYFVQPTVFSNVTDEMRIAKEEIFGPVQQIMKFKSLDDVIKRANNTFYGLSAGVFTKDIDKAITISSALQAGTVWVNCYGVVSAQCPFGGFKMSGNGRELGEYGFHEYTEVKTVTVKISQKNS
PLK1 PBD inh: inhibitors of human PLK1 polo-box domain binding; Plk1 PBD binding of FITC phosphopeptide, fluorescence polarization; Potency, µM, usual class: inhibitors; hit rate 2.8% among 360,000; note: series mostly up to about 57 µM; nearly all actives have a fitted effect of over 65% in size
TbPYK inh: Trypanosoma brucei pyruvate kinase inhibition, cherry-pick confirmation; hit rate 67% among 890; shares compounds with PLK1 PBD inh; recombinant TbPYK, Kinase-Glo ATP luminescence; Potency, µM (series often up to 76.9 µM), most hits filed as inhibitors; AID 720569; note: nearly all actives have a fitted effect of over 70% in size
TbPYK ADP-Glo: inhibits T. brucei pyruvate kinase in orthogonal ADP-Glo assay. shares compounds with PLK1 PBD inh. recombinant TbPYK, ADP-Glo luminescence, 60 min. Potency, µM (top dose mostly 76.9 µM), hits mostly inhibitors. hit rate 62% among 890. AID 720584; note: nearly all actives have a fitted effect of over 75% in size
Numbers stand for hits; i = inactive; ? = inconclusive; nt = no result given; [ ] = dose if it differs, or a comment. Rows were chosen to be rich in hits. Some 12% of all compounds tested hit in one or more screens of this group. Unless noted, calls come from the whole dose curve; as a rule, active = well fitted curve in the direction sought with a large enough effect; inconclusive = small, poorly fitted or top-dose-only effect, or another doubt; inactive = no such curve, though single readings can be large; an effect the other way counts as inactive or inconclusive.

SMILES	VP16 counter	RORg inh	Sfp PPTase inh	ALDH1A1 block	PLK1 PBD inh	TbPYK inh	TbPYK ADP-Glo
COC(=O)C[C@H]1C[C@H]2c3cc(NS(=O)(=O)c4cccc(OC)c4)ccc3O[C@H]2[C@@H](CO)O1	nt	nt	nt	nt	i	nt	nt
CCc1nc2ccc(C(=O)N3CCN(C(C)=O)CC3)cn2c1N(CC)C(=O)NCCc1ccccc1	nt	nt	nt	nt	i	nt	nt
Cc1ccc(/C=C2/NC(=O)N(Cc3ccccc3)C2=O)o1	?	?	?	3.5µM	i	16µM	32µM
CC1(C)CC(=O)C2=C(C1)OC1=C(C(=O)CC(C)(C)C1)C2c1ccc(O)cc1O	6.3µM	3.2µM	7.9µM	0.89µM	3.5µM	28µM	?
CN(C)c1ccc(-c2nc(NC3CCNCC3)c3ccccc3n2)cc1	i	?	i	i	nt	nt	nt
Cc1ccc(-c2csc3ncn(-n4c(C)ccc4C)c(=O)c23)o1	i	i	i	32µM	?	i	?
C[C@@H]1O[C@@H](O[C@@H]2[C@@H](O)[C@H](OCCc3ccc(O)c(O)c3)O[C@H](CO)[C@H]2OC(=O)/C=C/c2ccc(O)c(O)c2)[C@H](O)[C@H](O)[C@H]1O	nt	nt	nt	nt	i	32µM	?
O=C(C[n+]1ccc(C(=O)N/N=C/c2ccc(Br)cc2)cc1)c1ccccc1	i	i	i	i	i	nt	nt
Cc1ccccc1-c1cc(Nc2ccc(F)cc2)ncn1	i	i	i	i	nt	nt	nt
O=C1c2sc3nc4n(c(=O)c3c2CCC1Br)CCCCC4 (stereo not given)	20µM	10µM	20µM	8.91µM	i	3.98µM	5.62µM
Cc1ccc(NC2=C(NC(=O)c3ccccc3)C(=O)c3ccccc3C2=O)cc1Cl	?	?	10µM	20µM	27µM	?	?
FC(F)(F)c1cccc(-c2nn[nH]n2)c1	i	i	i	i	i	nt	nt
Nc1nc2ccc([N+](=O)[O-])c(N)c2s1	i	i	89µM	?	11µM	?	32µM
CCCC[C@@H]1CCCO[C@@](C(=O)NCCN2CCOCC2)(C(F)(F)F)C1	i	i	i	nt	nt	nt	nt
COCCN1C(=O)CCC1(C)C(=O)Nc1ccc2c(c1)OCCO2 (stereo not given)	nt	nt	nt	nt	i	nt	nt
COc1cc(C2CC(=O)N3CN(Cc4ccco4)CSC3=C2C#N)ccc1OCc1ccccc1 (stereo not given)	i	i	3.5µM	7.9µM	?	?	1µM
COc1ccc(-c2nnc3n2N=C(c2c(OC)cccc2OC)CS3)cc1	i	i	i	nt	nt	nt	nt
COc1ccc(C(C(=O)Nc2ccc(F)cc2)N2CCN(C(=O)c3ccco3)CC2)cc1 (stereo not given)	nt	nt	nt	nt	i	nt	nt
CC(Sc1nc(-c2ccccc2)cc(C(F)(F)F)n1)C(=O)Nc1sc2c(c1C(N)=O)CCC2 (stereo not given)	i	i	?	?	i	nt	nt
CCOCCCNC(=O)c1cc2c(s1)-c1ccccc1SC2	i	i	79.4µM	nt	26.7µM	10µM	12.6µM
CC1CN2C(c3ccc([N+](=O)[O-])cc3)=CSC2=N1 (stereo not given)	i	i	50.1µM	nt	?	6.31µM	12.6µM
O=C(NCCCNC(=O)c1cccs1)c1cccs1	i	i	i	i	2.7µM	i	i
Cc1cc(C)c(OCCn2ccnc2)c(C)c1	i	i	i	nt	i	nt	nt
CC(C)C(=O)NC(=S)Nc1ccccc1C(=O)Nc1ccccc1	i	i	i	i	i	nt	nt
O=C(/C=C/c1cccs1)Nc1ccc(Br)cn1	i	i	i	i	i	nt	nt
SMILES	VP16 counter	RORg inh	Sfp PPTase inh	ALDH1A1 block	PLK1 PBD inh	TbPYK inh	TbPYK ADP-Glo
CCN(CC)c1ccc2nc3ccc(N)cc3[n+](-c3ccccc3)c2c1	nt	nt	nt	nt	i	?	i
Cc1ccc(S(=O)(=O)NNC(=O)C2CCN(S(=O)(=O)c3ccc(C)cc3)CC2)cc1	i	i	i	?	i	i	i
OC(c1ccc(F)cc1)c1nc(-c2cnc3ccccc3c2)cs1 (stereo not given)	nt	nt	nt	nt	i	nt	nt
CCOC(=O)c1c(C)c(C(=O)NCc2ccco2)c(C)n1CC	i	i	i	i	i	nt	nt
O=C(NC(=S)NNC(=O)c1ccccc1[N+](=O)[O-])c1ccc(Br)cc1	6.3µM	6.3µM	79µM	nt	?	?	?
c1ccc(Cc2nn3c(C4COc5ccccc5O4)nnc3s2)cc1 (stereo not given)	i[0.365 µM]	i	14.1µM	2µM	21.2µM	?	?
CCOC(=O)c1ccc(NC(=O)c2nc(SC)ncc2Cl)cc1	i	i	i	nt	i	nt	nt
Fc1ccc(N=c2ssnc2Cl)c(F)c1	?	?	14.1µM	2.51µM	1.68µM	28.2µM	31.6µM
CC(C)C(=O)C1=Cc2cc([N+](=O)[O-])ccc2OC1N1CCOCC1 (stereo not given)	i	i	i	nt	i	nt	nt
OC[C@H]1NC[C@H](O)[C@@H](O)[C@@H]1O	i	i	i	nt	nt	nt	nt
COc1ccccc1Nc1nc(-c2sc(NC(=O)c3cccc(Cl)c3)nc2C)cs1	i	?	i	?	nt	nt	nt
O=C1NC[C@H](CCCCN2CCN(CC3CCCCC3)C(=O)C2=O)N(CC2CCCCC2)C1=O	nt	nt	nt	nt	i	nt	nt
O=C(O)c1ccc(N/N=C/c2ccc(-c3ccccc3Cl)o2)cc1	?	?	i	nt	?	nt	nt
CN(C)CC#Cc1cccc(-c2nc(C(=O)O)cc3c2[C@@H](CCO)N(S(=O)C(C)(C)C)C3)c1 (stereo not given in full)	nt	nt	nt	nt	i	nt	nt
Cc1noc(C)c1C(=O)N1CCC[C@@]2(CCN(Cc3cc(C(F)(F)F)cc(C(F)(F)F)c3)C2)C1	i	i	i	i	nt	nt	nt
CC(=O)Nc1ccc(NC(=O)C2CCN(S(C)(=O)=O)CC2)cc1	nt	nt	nt	nt	i	nt	nt
CCOC(=O)c1sc(NC(=O)CSc2ncn[nH]2)c(C#N)c1C	i	i	i	i	i	nt	nt
CCN(CC)C(=O)c1sc2nc(N3CCOCC3)c3c(c2c1N)CCCC3	i	i	44.7µM	?	?	7.94µM	4.47µM
COC(=O)c1cc(-c2ccc(C)o2)nc2ccccc12	?	?	11µM	?	15µM	?	?
COc1ccccc1NS(=O)(=O)c1ccc(C)c(C(=O)N2CCN(c3ccc(O)cc3)CC2)c1	nt	nt	nt	nt	i	7.1µM	16µM
N#Cc1ccc(N=c2ssnc2Cl)cc1	?	?	8.91µM	1.58µM	1.34µM	7.08µM	7.94µM
CCN(CC)c1ccc(C(=C2C=CC(=[N+](CC)CC)C=C2)c2ccc(S(=O)(=O)O)cc2S(=O)(=O)[O-])cc1	nt	nt	nt	nt	i	16µM	i
Oc1ccc(N2CCN(Cc3nc4ccccc4[nH]3)CC2)cc1	i	i	56µM	nt	i	18µM	28µM
CN(C)CCCNc1nc2cc(-c3cnn(Cc4ccccc4)c3)sc2c(=O)n1C	nt	nt	nt	nt	i	nt	nt
CC1(C)Cc2c(cnn2-c2ccccc2)C(NC(=O)CCCN2CCCC2=O)C1 (stereo not given)	i	i	i	nt	i	nt	nt
COC(=O)/C=c1\sc2ncnn2c1=O	i[0.365 µM]	?	10µM	?	?	28µM	28µM
COc1ccc(-n2c(=O)cnc3cnc(N(C)C)nc32)cc1	i	i	i	?	nt	nt	nt
Cc1ccc(NC(=O)/C=C/c2ccco2)nc1	i	?	i	i	i	nt	nt
